# Source: PubChem BioAssay (NCATS)
# Several values for one entry are separate records, joined by “and”; a condition that tells them apart may be missing. Equal values may be shown once. Inconclusive results are not listed. Where a structure was tested more than once in an assay, its records may differ in their call. Activity calls are given as the source filed them. Unless noted, calls come from the whole dose curve; as a rule, active = well fitted curve in either direction with a large enough effect (not every such curve was filed as active); inconclusive = small, poorly fitted or top-dose-only effect, or another doubt; inactive = flat fitted curve, though single readings scatter.
# Key:
# [1] = AP1 Signaling Pathway (AID 357); conditions: ME-180 (cervical carcinoma) AP-1-bla reporter, EGF-induced, beta-lactamase ratio, 5 h;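 note: ME-180 reporter cells stimulated with EGF at its EC50 level; % is set by controls: 0 for no effect and ±100 for the full control effect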
# Method in brief: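 AP-1-bla ME-180 cells, Opti-MEM + 0.5% dialyzed FBS, plated overnight 37 °C. Cpd titration + EC50 EGF, 5 h 37 °C. CCF4 2.5 h RT; ex 405, em 460/530 ratio → %activity, AC50.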
# [2] = molecular target: Cytochrome P450 1A2 (Homo sapiens) (UniProt P05177); assay: p450-cyp1a2 (AID 410; calls by dose curve; note: potency is the fitted concentration of half-maximal effect;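 for activity change, negative = inhibition: -100% = full effect of reference inhibitor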)
# Cytochrome P450 1A2 (Homo sapiens), sequence (P05177 whole entry, looked up): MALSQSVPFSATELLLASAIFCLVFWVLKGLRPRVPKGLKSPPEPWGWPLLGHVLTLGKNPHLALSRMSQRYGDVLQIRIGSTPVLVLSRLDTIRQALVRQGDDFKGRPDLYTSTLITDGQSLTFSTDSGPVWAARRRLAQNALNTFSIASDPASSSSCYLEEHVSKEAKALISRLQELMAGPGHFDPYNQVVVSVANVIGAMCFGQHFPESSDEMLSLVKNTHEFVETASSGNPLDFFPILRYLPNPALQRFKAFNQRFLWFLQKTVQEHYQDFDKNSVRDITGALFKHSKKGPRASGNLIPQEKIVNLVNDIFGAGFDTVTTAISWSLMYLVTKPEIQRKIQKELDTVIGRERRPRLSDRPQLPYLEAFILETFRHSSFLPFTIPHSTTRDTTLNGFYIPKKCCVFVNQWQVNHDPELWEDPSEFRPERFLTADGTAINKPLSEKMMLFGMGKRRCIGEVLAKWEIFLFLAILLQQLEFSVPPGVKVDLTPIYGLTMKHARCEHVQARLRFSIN
# Method in brief: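 20nM CYP1A2, 100uM Luciferin-ME (=Km), 100mM KPO4; cpd 10 min RT; +NADPH regen, 60 min RT; stop/detect 20 min; luminescence. Normalized to furafylline 57 uM = full inhibition.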
# [3] = NFAT Signaling Pathway (AID 444); conditions: Jurkat NFAT-bla M1, carbachol, beta-lactamase ratio, 5 h;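 note: carbachol stimulus at about its EC50 of 1 µM final; % is set by controls: 0 for no effect and ±100 for the full control effect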
# Method in brief: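 Jurkat cells carrying an NFAT-driven β-lactamase reporter and co-transfected muscarinic M1 receptor were treated with compound plus carbachol (1 uM final, an EC50 level) for 5 h at 37 °C. CCF4 loading followed for 1 h at RT; 460/530 nm ratio gave %activity.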
# [4] = Stat Signaling Pathway (AID 446);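 note: ME-180 cervical cancer cells given 40 pM IL-6 alongside compound; SIE-controlled beta-lactamase reporter measured as 460/530 nm FRET emission ratio; % is set by controls: 0 for no effect and ±100 for the full control effect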
# Method in brief: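 Overnight-plated ME-180 cells bearing a STAT Inducible Element beta-lactamase reporter; 5 h co-exposure to compound and 40 pM IL-6; values normalized to 300 pM IL-6 and 125 nM JAK inhibitor controls.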
# [5] = molecular target: Glucocorticoid receptor (Homo sapiens) (UniProt P04150); assay: GR-GFP Redistribution (AID 450;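 active = compounds whose dose series gives a full or clear partial fitted curve of increased nuclear translocation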; note: potency is the fitted concentration of half-maximal effect); conditions: U2OS GR-GFP nuclear translocation, laser cytometry, 2 h
# Glucocorticoid receptor (Homo sapiens), sequence (P04150 whole entry, looked up): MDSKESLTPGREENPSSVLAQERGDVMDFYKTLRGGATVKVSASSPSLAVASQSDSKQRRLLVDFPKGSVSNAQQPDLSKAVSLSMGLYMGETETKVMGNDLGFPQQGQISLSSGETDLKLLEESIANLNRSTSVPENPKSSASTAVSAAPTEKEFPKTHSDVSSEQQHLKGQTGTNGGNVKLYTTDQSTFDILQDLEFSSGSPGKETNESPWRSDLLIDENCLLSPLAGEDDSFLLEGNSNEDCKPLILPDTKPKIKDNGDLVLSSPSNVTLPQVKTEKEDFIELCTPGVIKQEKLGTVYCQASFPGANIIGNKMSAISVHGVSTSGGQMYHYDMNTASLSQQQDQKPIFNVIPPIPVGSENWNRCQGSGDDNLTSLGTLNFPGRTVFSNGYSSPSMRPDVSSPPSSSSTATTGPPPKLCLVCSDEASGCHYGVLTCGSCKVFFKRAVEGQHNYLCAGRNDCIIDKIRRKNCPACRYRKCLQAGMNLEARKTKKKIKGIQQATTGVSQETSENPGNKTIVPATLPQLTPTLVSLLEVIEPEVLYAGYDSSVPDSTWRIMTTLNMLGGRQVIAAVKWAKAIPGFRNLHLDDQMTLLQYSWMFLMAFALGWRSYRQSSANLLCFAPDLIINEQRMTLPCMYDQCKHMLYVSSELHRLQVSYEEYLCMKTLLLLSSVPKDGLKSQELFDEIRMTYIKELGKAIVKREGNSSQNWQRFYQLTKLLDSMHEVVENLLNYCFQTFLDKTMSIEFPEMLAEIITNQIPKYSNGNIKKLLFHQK
# [6] = molecular target: Lysosomal acid glucosylceramidase (Homo sapiens) (UniProt P04062); assay: Glucocerebrosidase-p2 (AID 348; in the data active = potency below about 10 µM; note: potency is the fitted concentration of half-maximal effect); conditions: purified GBA, blue fluorogenic substrate, 40 min
# Lysosomal acid glucosylceramidase (Homo sapiens), sequence (P04062 whole entry, looked up): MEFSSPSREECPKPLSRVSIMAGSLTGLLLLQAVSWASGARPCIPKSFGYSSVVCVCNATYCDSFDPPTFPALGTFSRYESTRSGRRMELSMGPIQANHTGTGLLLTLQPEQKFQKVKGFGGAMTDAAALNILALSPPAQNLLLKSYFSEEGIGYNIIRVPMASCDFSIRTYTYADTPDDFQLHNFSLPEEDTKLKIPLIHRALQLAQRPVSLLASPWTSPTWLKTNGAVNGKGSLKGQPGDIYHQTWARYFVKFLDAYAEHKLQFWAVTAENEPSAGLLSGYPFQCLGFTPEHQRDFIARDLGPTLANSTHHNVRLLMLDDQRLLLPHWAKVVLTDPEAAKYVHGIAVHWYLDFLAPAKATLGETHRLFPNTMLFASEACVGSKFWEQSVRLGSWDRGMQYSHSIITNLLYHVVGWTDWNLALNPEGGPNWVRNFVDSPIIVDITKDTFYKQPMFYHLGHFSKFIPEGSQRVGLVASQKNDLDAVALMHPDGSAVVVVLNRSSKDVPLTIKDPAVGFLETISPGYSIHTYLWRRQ
# Method in brief: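 Normal human glucocerebrosidase (0.2 nM) with blue fluorogenic substrate (80 uM final) in citrate/phosphate pH 5.9 with 10mM sodium taurocholate, 0.01% tween-20; 40 min RT, NaOH/glycine stop; fluorescence Ex 365/Em 440; AC50 from a titration from 0.6 nM upwards.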
# [7] = Cell Viability - BJ (AID 421; calls by dose curve;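 note: potency is the fitted concentration of half-maximal effect; cells exposed to compound for 40 hours at 37 °C before readout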); conditions: BJ fibroblast viability, qHTS
# Method in brief: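 Quantitative HTS: ATP depletion in BJ cells after 40 hr compound exposure in complete culture medium, detected with CellTiter-Glo; AC50 from standard Hill fits.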
# [8] = Cell Viability - HepG2 (AID 433; calls by dose curve;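 note: potency is the fitted concentration of half-maximal effect; potency for ATP loss meaning cytotoxicity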); conditions: qHTS
# Method in brief: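 Cytotoxicity is scored as loss of intracellular ATP in HepG2 cells exposed to compounds for 40 h. Concentration-response curves, normalized to DMSO and 100 uM tamoxifen, give AC50 values.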
# [9] = Cell Viability - MRC5 (AID 434; calls by dose curve;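 note: potency is the fitted concentration of half-maximal effect; cells exposed to compound for 40 hours at 37 °C; potency reflects cytotoxicity seen as loss of intracellular ATP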); conditions: MRC5 lung fibroblast viability, qHTS
# Method in brief: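 Decrease in intracellular ATP, quantified by luciferase light output, reflects compound toxicity toward MRC5 cells exposed for 40 hr in complete culture medium. Concentration-response curves, scaled between DMSO and 100 uM tamoxifen, gave AC50 values.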
# [10] = Cell Viability - SK-N-SH (AID 435; calls by dose curve;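 note: potency is the fitted concentration of half-maximal effect; compound exposure lasted 40 h at 37 °C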); conditions: SK-N-SH neuroblastoma cell viability qHTS
# Method in brief: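 Cells seeded at 1500 per well and incubated 5 hr at 37 °C. Compound added, then 40 hr at 37 °C. CellTiter-Glo added, 20 min at room temperature, luminescence read.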
# [11] = at 17.2 µM (top of the series) unless noted
smiles,measurement,setting,value
CCN(CC)CCOc1ccc(/C(=C(\Cl)c2ccccc2)c2ccccc2)cc1,"activity change, negative = inhibition",[1]; [11],9.05% (inactive)
same,Potency,[2],12.6 µM (active)
same,"activity change, negative = inhibition",[3]; at 17.2 µM (top of the series),-12.4% (inactive)
same,outcome,[4],inactive
same,Potency,[5],> 20.6 µM (inactive)
C[C@H]1C[C@@H]2[C@H]([C@@H](O)C[C@@]3(C)[C@H]2CC[C@]3(O)C(=O)CO)[C@@]2(C)C=CC(=O)C=C12,"activity change, negative = inhibition",[1]; [11],4.57% (inactive)
same,"activity change, negative = inhibition",[3]; at 17.2 µM (top of the series),17.5% (inactive)
same,outcome,[4],inactive
COc1ccccc1N1CCN(CCN2C(=O)CC3(CCCC3)CC2=O)CC1,"activity change, negative = inhibition",[1]; [11],-25.1% [at 38 µM] (inactive)
same,Potency,[2],31.6 µM (active) and inactive
same,"activity change, negative = inhibition",[3]; at 38 µM (top of the series),-25.7% (inactive)
same,outcome,[4],inactive
same,Potency,[5],> 46 µM (inactive)
CC1(C)O[C@@H]2C[C@H]3[C@@H]4C[C@H](F)C5=CC(=O)C=C[C@]5(C)[C@@]4(F)[C@@H](O)C[C@]3(C)[C@]2(C(=O)CO)O1,"activity change, negative = inhibition",[1]; [11],-7.62% (inactive)
same,"activity change, negative = inhibition",[3]; at 17.2 µM (top of the series),22.4% (inactive)
same,outcome,[4],inactive
same,Potency,[5],0.000728 µM (active)
CC1(C)O[C@@H]2C[C@H]3[C@@H]4CCC5=CC(=O)C=C[C@]5(C)[C@@]4(F)[C@@H](O)C[C@]3(C)[C@]2(C(=O)CO)O1,"activity change, negative = inhibition",[1]; [11],4.43% (inactive)
same,outcome,[4],inactive
same,Potency,[5],0.00313 µM (active)
O=C(O)/C=C(\CC(=O)O)C(=O)O,Potency,[6],> 11.4 µM (inactive)
same,"activity change, negative = inhibition",[1]; [11],3.65% [at 7.69 µM] (inactive)
same,Potency,[2],inactive
same,"activity change, negative = inhibition",[3]; at 7.69 µM (top of the series),26.4% (inactive)
same,outcome,[4],inactive
CC(=O)OCC[N+](C)(C)C,"activity change, negative = inhibition",[1]; [11],-2.55% (inactive)
same,"activity change, negative = inhibition",[3]; at 17.2 µM (top of the series),122% [activator] (active)
same,outcome,[4],inactive
same,Potency,[5],> 20.6 µM (inactive)
CC(=O)[C@@]1(O)CC[C@H]2[C@@H]3C[C@H](C)C4=CC(=O)CC[C@]4(C)[C@H]3CC[C@@]21C,"activity change, negative = inhibition",[1]; [11],16% (inactive)
same,"activity change, negative = inhibition",[3]; at 17.2 µM (top of the series),19.2% (inactive)
same,outcome,[4],inactive
same,Potency,[5],0.00082 µM (active)
CCCCCC(=O)O[C@]1(C(C)=O)CC[C@H]2[C@@H]3CCC4=CC(=O)CC[C@]4(C)[C@H]3CC[C@@]21C,"activity change, negative = inhibition",[1]; [11],-2.44% (inactive)
same,outcome,[4],inactive
same,Potency,[5],0.00527 µM (active)
OCCOCCN1CCN(C(c2ccccc2)c2ccc(Cl)cc2)CC1 (centres undefined),"activity change, negative = inhibition",[1]; [11],3.37% (inactive)
same,outcome,[4],inactive
Cc1ncc(CO)c(CO)c1O,"activity change, negative = inhibition",[1]; [11],-2.02% (inactive)
same,Potency,[2],inactive
same,outcome,[4],inactive
CN(C(=O)C(Cl)Cl)c1ccc(OC(=O)c2ccco2)cc1,"activity change, negative = inhibition",[1]; [11],4.41% (inactive) and 1.4% (inactive)
same,Potency,[2],inactive
same,"activity change, negative = inhibition",[3]; at 17.2 µM (top of the series),3.31% (inactive) and -29.1% (inactive)
same,outcome,[4],inactive
same,Potency,[5],> 20.6 µM (inactive)
C[N+](C)(C)CCO,"activity change, negative = inhibition",[1]; [11],0.911% [at 38 µM] (inactive)
same,Potency,[2],inactive
same,"activity change, negative = inhibition",[3]; at 38 µM (top of the series),2.35% (inactive)
same,outcome,[4],inactive
CN(C)c1cc2c(Nc3ccc4c(cnn4Cc4ccccc4)c3)ncnc2cn1,"activity change, negative = inhibition",[1]; [11],-107% [at 38 µM] (active)
same,Potency,[2],7.94 µM (active)
same,Potency,[5],> 46 µM (inactive)
NC(N)=NCCCCN=C(N)N,"activity change, negative = inhibition",[1]; at 17.2 µM (top of the series),10.4% (inactive)
same,"activity change, negative = inhibition",[1]; at 38 µM (top of the series),-0.239% (inactive)
same,"activity change, negative = inhibition",[3]; at 17.2 µM (top of the series),8.46% (inactive)
same,"activity change, negative = inhibition",[3]; at 38 µM (top of the series),-22% (inactive)
same,outcome,[4],inactive
same,Potency,[5],> 46 µM (inactive) and > 20.6 µM (inactive)
CC(=O)Nc1c(I)c(NC(C)=O)c(I)c(C(=O)O)c1I,"activity change, negative = inhibition",[1]; [11],-1.8% (inactive)
same,"activity change, negative = inhibition",[3]; at 17.2 µM (top of the series),-7.63% (inactive)
same,outcome,[4],inactive
same,Potency,[5],> 20.6 µM (inactive)
CC(NCCC(c1ccccc1)c1ccccc1)c1ccccc1 (centres undefined),"activity change, negative = inhibition",[1]; [11],12.2% (inactive)
same,outcome,[4],inactive
same,Potency,[5],> 20.6 µM (inactive)
O=C(c1ccccc1)c1ccccc1,Potency,[7],> 92 µM (inactive)
same,Potency,[8],> 92 µM (inactive)
same,Potency,[9],> 92 µM (inactive)
same,Potency,[10],> 92 µM (inactive)
CC(C)N(CCC(=O)c1ccc2ccccc2c1)Cc1ccccc1,Potency,[2],3.98 µM (active) and 2.51 µM (active)
same,Potency,[5],> 46 µM (inactive)
C1=CC2C3C=CC(C3)C2C1 (centres undefined),Potency,[7],> 92 µM (inactive)
same,Potency,[8],> 92 µM (inactive)
same,Potency,[9],> 92 µM (inactive)
same,Potency,[10],> 92 µM (inactive)
Nc1ccc(O)cc1,Potency,[7],62.8 µM (active)
same,Potency,[9],53.3 µM (active)
same,Potency,[10],43 µM (active)
Oc1ccccc1,Potency,[7],> 92 µM (inactive)
same,Potency,[8],> 92 µM (inactive)
same,Potency,[9],> 92 µM (inactive)
same,Potency,[10],> 92 µM (inactive)
CCCCC(CC)COC(=O)c1ccccc1C(=O)O (centres undefined),Potency,[7],> 92 µM (inactive)
same,Potency,[8],> 92 µM (inactive)
same,Potency,[9],> 92 µM (inactive)
same,Potency,[10],> 92 µM (inactive)
C[C@@H](C1=C(CCN(C)C)Cc2ccccc21)c1ccccn1,Potency,[2],20 µM (active)
Nc1c[n+](N2CCOCC2)no1,Potency,[5],> 46 µM (inactive)
